Records with an inconclusive call do not appear. A structure can be active in one record and inactive in another. The source made the active and inactive calls. The calls were made as follows, unless noted: active = hit-call score of the fitted dose curve at least 0.9, where 1 is the maximum; inconclusive = response in the unintended direction; inactive = score below 0.9.
Columns and labels:
[1] = biological target: Estrogen receptor (Homo sapiens) (UniProt P03372); assay: OT_ERa_GFPERaERE_0120: Odyssey Thera (OT) 2-hour HeLa Transcription Induction Assay for Estrogen Receptor (AID 2283382)
Outline: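 Cells (human cervical HeLa) receive compound, incubate 2 hours, then are imaged for fluorescent reporter induction. Images are quantified by high content analysis, and activity is fitted as gain of signal against DMSO.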

[2] = biological target: Bile acid receptor (Homo sapiens) (UniProt Q96RI1); assay: OT_FXR_FXRSRC1_0480: Odyssey Thera (OT) 8-hour HEK293T Protein-Complementation Assay for Farnesoid X receptor/SRC-1 Co-activator (AID 2283383)
Outline: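 PCA, HEK293T, 8 h compound exposure; FXR–SRC-1 binding reconstitutes split reporter; fluorescence intensity; positive-direction fit vs DMSO.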

[3] = biological target: Bile acid receptor (Homo sapiens) (UniProt Q96RI1); assay: OT_FXR_FXRSRC1_1440: Odyssey Thera (OT) 24-hour HEK293T Protein-Complementation Assay for Farnesoid X receptor/SRC-1 Co-activator (AID 2283384)
Outline: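 Measures ligand-driven FXR–SRC-1 co-activator recruitment in HEK293T via fragment complementation, fluorescence intensity at 24 h. DMSO served as negative control and baseline for gain-of-signal fitting.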

[4] = biological target: Retinoic acid receptor RXR-alpha (Homo sapiens) (UniProt P19793); assay: OT_NURR1_NURR1RXRa_0480: Odyssey Thera (OT) 8-hour HEK293T Protein Complementation Assay for Nurr1/retinoid X receptor (RXR) (AID 2283385)
Outline: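 Interaction of bait and prey reconstitutes a functional reporter, whose fluorescence was measured in HEK293T cells dosed with compound for 8 hours. Signal gain relative to DMSO defined the single endpoint.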

[5] = biological target: Retinoic acid receptor RXR-alpha (Homo sapiens) (UniProt P19793); assay: OT_NURR1_NURR1RXRa_1440: Odyssey Thera (OT) 24-hour HEK293T Protein Complementation Assay for Nurr1/retinoid X receptor (RXR) (AID 2283386)
Outline: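 Steps: fragment-tagged Nurr1 and RXRα expressed in HEK293T; compounds added; after 24 h, complemented reporter quantified by fluorescence intensity; signal increase over DMSO fitted as the single endpoint.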

[6] = biological target: Peroxisome proliferator-activated receptor gamma (Homo sapiens) (UniProt P37231); assay: OT_PPARg_PPARgSRC1_0480: Odyssey Thera (OT) 8-hour Protein-Complementation Assay for Peroxisome Proliferator-activated Receptor Gamma / SRC-1 Co-activator (AID 2283387)
Outline: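 Split-YFP (IFP1/IFP2) PPARg/SRC-1 reporter, HEK293T, 37 °C, 5% CO2; 8 h compound; formaldehyde fix + Draq5; high-content imaging, N/C ratio, ≥350 cells/image, positive direction vs DMSO.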

[7] = biological target: Peroxisome proliferator-activated receptor gamma (Homo sapiens) (UniProt P37231); assay: OT_PPARg_PPARgSRC1_1440: Odyssey Thera (OT) 24-hour Protein-Complementation Assay for Peroxisome Proliferator-activated Receptor Gamma/ SRC-1 Co-activator (AID 2283388)
Outline: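 HEK293T transiently transfected with PPARg/SRC-1 split-Venus YFP fusions 48 h before dosing, then treated 24 h at 37C. Fixed cells imaged; nuclear/cytoplasmic 488 nm fluorescence ratio, gain of signal versus DMSO.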

[8] = ATG_XTT_Cytotoxicity: Cytotoxicity Assessment in the Attagene TRANS-FACTORIAL HepG2 Assay (AID 2283584);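 as to AC50: XTT signal for cell number as viability in transfected HepG2 cells; cells exposed to compound for 24 h before reading; active means loss of viability signal versus DMSO baseline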
Outline: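 HepG2 cells transiently transfected with GAL4-UAS multiple reporter units, dosed 24 h; cytotoxicity read by XTT as loss of signal versus DMSO baseline.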

[9] = TOX21_p53_BLA_p2_viability: Viability Assessment in the Tox21 HCT-116 p53 Agonism Beta-lactamase Assay, Phase 2 (AID 2283591);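 also: compound exposure lasted 16 h at 37 °C; actives lower the ATP signal meaning cytotoxicity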
Outline: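 Cytotoxicity readout: CellTiter-Glo ATP luminescence, 30 min at room temperature, after the beta-lactamase read. Cells were HCT116 exposed 16 h at 37C to compounds pin-transferred at 217-fold dilution from DMSO stocks.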

[10] = CEETOX_H295R_11DCORT: CeeTox H295R High-throughput Steroidogenesis Assay for 11-Deoxycortisol (11DCORT) (AID 2283432; active = hit-call score of the fitted dose curve at least 0.9, where 1 is the maximum; inactive = score below 0.9;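 as to AC50: 11-deoxycortisol secreted into the medium measured by LC-MS/MS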); conditions: actives raise or lower the signal
Outline: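 Steroidogenesis in human H295R cells: 48 h chemical exposure after forskolin priming, 11-deoxycortisol measured by LC-MS/MS.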

[11] = CEETOX_H295R_OHPREG: CeeTox H295R High-throughput Steroidogenesis Assay for OH-Pregnenolone (OHPREG) (AID 2283434; active = hit-call score of the fitted dose curve at least 0.9, where 1 is the maximum; inactive = score below 0.9); conditions: actives raise or lower the signal
Outline: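 Secreted 17alpha-hydroxypregnenolone measured by HPLC-MS/MS after liquid-liquid extraction. Human adrenal H295R cells received 48 h forskolin (10 uM) stimulation before 48 h chemical exposure at 0.1% final DMSO; MTT viability in same wells; bidirectional fit against DMSO.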

[12] = CEETOX_H295R_OHPROG: CeeTox H295R High-throughput Steroidogenesis Assay for OH-Progesterone (OHPROG) (AID 2283435; active = hit-call score of the fitted dose curve at least 0.9, where 1 is the maximum; inactive = score below 0.9;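 as to AC50: 17alpha-hydroxyprogesterone secreted into medium measured by HPLC-MS/MS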); conditions: actives raise or lower the signal
Outline: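 Steps: seed H295R cells and adhere overnight; stimulate with 10 uM forskolin for 48 h; replace with chemical-containing medium (0.1% DMSO) for 48 h; extract medium with MTBE; quantify 17alpha-hydroxyprogesterone by reverse-phase C18 HPLC-MS/MS against a 7-point curve.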

[13] = CEETOX_H295R_ANDR: CeeTox H295R High-throughput Steroidogenesis Assay for Androstenedione (ANDR) (AID 2283436; active = hit-call score of the fitted dose curve at least 0.9, where 1 is the maximum; inactive = score below 0.9); conditions: actives raise or lower the signal
Outline: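 Medium from 48 h chemical-treated H295R adrenal cells was extracted with MTBE and androstenedione measured by LC-MS/MS. Activity was fit in both directions relative to DMSO. Cytotoxic concentrations were re-tested after dilution until MTT viability reached ≥70%.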

[14] = CEETOX_H295R_CORTIC: CeeTox H295R High-throughput Steroidogenesis Assay for Corticosterone (CORTIC) (AID 2283437; active = hit-call score of the fitted dose curve at least 0.9, where 1 is the maximum; inactive = score below 0.9); conditions: actives raise or lower the signal
Outline: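 Medium corticosterone was quantified by tandem mass spectrometry following 48 hours of chemical exposure (0.1% DMSO) in human H295R cells previously stimulated 48 hours with 10 uM forskolin. Viability checked by MTT; chemicals diluted and retested when viability fell below 70%.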

[15] = CEETOX_H295R_CORTISOL: CeeTox H295R High-throughput Steroidogenesis Assay for Cortisol (AID 2283438; active = hit-call score of the fitted dose curve at least 0.9, where 1 is the maximum; inactive = score below 0.9); conditions: actives raise or lower the signal
Outline: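 Cortisol synthesis by H295R cells is measured 48 h after chemical dosing, following a 48 h stimulation with 10 uM forskolin. Hormone is extracted and quantified by HPLC-MS/MS, and activity is fitted bidirectionally against the DMSO control.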

[16] = CEETOX_H295R_DOC: CeeTox H295R High-throughput Steroidogenesis Assay for DOC (AID 2283439; active = hit-call score of the fitted dose curve at least 0.9, where 1 is the maximum; inactive = score below 0.9); conditions: actives raise or lower the signal
Outline: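 Steps: seed H295R, adhere overnight; 10 uM forskolin 48 h; replace with chemical medium (0.1% DMSO) 48 h; collect medium, MTBE extraction, HPLC-MS/MS for DOC. Viability then checked by MTT; cytotoxic chemicals diluted until viability ≥70%.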

[17] = CEETOX_H295R_ESTRADIOL: CeeTox H295R High-throughput Steroidogenesis Assay for Estradiol (AID 2283440; active = hit-call score of the fitted dose curve at least 0.9, where 1 is the maximum; inactive = score below 0.9;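 also: estradiol secreted into medium quantified by LC-MS/MS after dansyl derivatisation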); conditions: actives raise or lower the signal
Outline: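 H295R cells pre-stimulated 48 h with 10 uM forskolin, then exposed 48 h to chemical in 0.1% DMSO. Medium estradiol quantified by MTBE extraction, dansyl derivatisation and HPLC-MS/MS; bidirectional fit versus DMSO; MTT viability required >/=70%.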

[18] = CEETOX_H295R_ESTRONE: CeeTox H295R High-throughput Steroidogenesis Assay for Estrone (AID 2283441; active = hit-call score of the fitted dose curve at least 0.9, where 1 is the maximum; inactive = score below 0.9); conditions: actives raise or lower the signal
Outline: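 Estrone secreted into medium quantified by LC-MS/MS after dansyl chloride derivatization, following 48 h chemical exposure (0.1% DMSO final) of forskolin-prestimulated (10 uM, 48 h) H295R cells; gain or loss fitted against DMSO; MTT viability in same wells.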

[19] = CEETOX_H295R_PROG: CeeTox H295R High-throughput Steroidogenesis Assay for Progesterone (PROG) (AID 2283442; active = hit-call score of the fitted dose curve at least 0.9, where 1 is the maximum; inactive = score below 0.9;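 as to AC50: human H295R adrenal cells primed with 10 µM forskolin before dosing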); conditions: actives raise or lower the signal
Outline: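 H295R adrenal cells prestimulated 48 h with 10 uM forskolin, then exposed 48 h to test chemical in 0.1% DMSO. Progesterone in medium quantified by HPLC-MS/MS after MTBE extraction; viability checked by MTT in same wells.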

[20] = CEETOX_H295R_TESTO: CeeTox H295R High-throughput Steroidogenesis Assay for Testosterone (TESTO) (AID 2283457; active = hit-call score of the fitted dose curve at least 0.9, where 1 is the maximum; inactive = score below 0.9;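 as to AC50: cells exposed to chemicals for 48 h before medium collection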); conditions: actives raise or lower the signal
Outline: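 H295R adrenal cells, passage ≤10, exposed to chemicals for 48 h. Testosterone in medium measured by MTBE extraction and HPLC-MS/MS against a 7-point standard curve. Bidirectional fit versus DMSO; MTT viability checked in the same wells.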

Measured: AC50

Peroxisome proliferator-activated receptor gamma (Homo sapiens), sequence (P37231 whole entry, looked up, the tested form may be a part): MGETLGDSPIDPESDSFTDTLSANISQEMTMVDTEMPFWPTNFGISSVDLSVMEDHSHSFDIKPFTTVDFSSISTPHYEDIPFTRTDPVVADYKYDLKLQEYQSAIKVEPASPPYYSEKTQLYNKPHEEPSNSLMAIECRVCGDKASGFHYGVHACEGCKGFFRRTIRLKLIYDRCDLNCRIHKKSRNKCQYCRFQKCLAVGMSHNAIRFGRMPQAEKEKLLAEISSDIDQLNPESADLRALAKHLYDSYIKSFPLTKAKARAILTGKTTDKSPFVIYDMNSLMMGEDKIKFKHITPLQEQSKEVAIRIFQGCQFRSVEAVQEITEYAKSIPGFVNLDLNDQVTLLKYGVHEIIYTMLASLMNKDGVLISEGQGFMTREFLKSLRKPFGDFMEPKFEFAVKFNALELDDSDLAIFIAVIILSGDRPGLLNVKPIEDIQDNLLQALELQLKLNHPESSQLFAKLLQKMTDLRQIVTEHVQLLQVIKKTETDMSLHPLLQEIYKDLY
Estrogen receptor (Homo sapiens), sequence (P03372 whole entry, looked up): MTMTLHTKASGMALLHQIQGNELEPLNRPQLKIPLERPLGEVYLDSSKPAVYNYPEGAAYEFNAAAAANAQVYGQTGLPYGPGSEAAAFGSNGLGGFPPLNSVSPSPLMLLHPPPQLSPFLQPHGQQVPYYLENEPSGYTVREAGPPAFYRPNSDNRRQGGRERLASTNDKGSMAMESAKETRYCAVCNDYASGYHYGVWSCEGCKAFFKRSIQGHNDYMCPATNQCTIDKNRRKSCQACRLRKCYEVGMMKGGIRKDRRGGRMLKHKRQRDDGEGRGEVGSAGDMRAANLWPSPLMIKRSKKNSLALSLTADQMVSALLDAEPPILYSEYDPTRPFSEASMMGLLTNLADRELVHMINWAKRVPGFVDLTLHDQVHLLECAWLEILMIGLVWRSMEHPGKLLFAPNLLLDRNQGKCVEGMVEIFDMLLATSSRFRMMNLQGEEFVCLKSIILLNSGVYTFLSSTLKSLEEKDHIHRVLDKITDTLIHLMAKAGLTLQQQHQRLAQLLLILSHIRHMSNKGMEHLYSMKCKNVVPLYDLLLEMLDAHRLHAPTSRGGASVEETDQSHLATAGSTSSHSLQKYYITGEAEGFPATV
Retinoic acid receptor RXR-alpha (Homo sapiens), sequence (P19793 whole entry, looked up, the tested form may be a part): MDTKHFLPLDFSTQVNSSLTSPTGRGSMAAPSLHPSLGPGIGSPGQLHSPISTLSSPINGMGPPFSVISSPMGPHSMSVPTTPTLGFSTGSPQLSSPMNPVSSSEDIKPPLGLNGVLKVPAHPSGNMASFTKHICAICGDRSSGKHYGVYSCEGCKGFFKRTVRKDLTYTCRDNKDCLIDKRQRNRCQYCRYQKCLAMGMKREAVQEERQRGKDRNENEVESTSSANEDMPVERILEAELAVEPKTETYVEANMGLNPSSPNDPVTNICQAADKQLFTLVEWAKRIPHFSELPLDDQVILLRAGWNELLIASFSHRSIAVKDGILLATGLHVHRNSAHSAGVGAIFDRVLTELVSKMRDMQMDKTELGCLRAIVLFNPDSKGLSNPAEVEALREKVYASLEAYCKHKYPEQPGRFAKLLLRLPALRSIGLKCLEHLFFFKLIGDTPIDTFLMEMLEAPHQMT
Bile acid receptor (Homo sapiens), sequence (Q96RI1 whole entry, looked up, the tested form may be a part): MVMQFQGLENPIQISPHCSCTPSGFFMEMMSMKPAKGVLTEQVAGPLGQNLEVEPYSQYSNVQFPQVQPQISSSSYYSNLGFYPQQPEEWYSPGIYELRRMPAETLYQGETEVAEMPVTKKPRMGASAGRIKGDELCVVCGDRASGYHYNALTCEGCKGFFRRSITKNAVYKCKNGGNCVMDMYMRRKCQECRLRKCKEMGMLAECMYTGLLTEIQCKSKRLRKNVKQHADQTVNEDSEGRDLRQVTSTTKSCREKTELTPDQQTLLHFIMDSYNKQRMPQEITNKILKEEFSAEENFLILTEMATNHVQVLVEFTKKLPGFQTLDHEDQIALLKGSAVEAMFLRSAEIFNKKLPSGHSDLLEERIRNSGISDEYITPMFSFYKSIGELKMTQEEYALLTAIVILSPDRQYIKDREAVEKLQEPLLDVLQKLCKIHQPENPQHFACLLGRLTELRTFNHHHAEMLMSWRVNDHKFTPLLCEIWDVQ

NC(=O)c1ccccc1O
inactive: [1] | [2] | [3] | [4] | [5] | [6] | [7] | [8] | [9]

CC(C)(C)c1ccc(OC(=O)c2ccccc2O)cc1
active: [2] 35.6 µM | [3] 75.9 µM | [4] 50 µM | [5] 89 µM
inactive: [1] | [6] | [7] | [8] | [9]

CC(C)(C)c1ccc(N)cc1
inactive: [1] | [4] | [5] | [6] | [7] | [8]

CC(C)=CCC[C@H](C)CCO
active: [4] 75.8 µM
inactive: [1] | [5] | [7] | [8]

C1CN(SSN2CCOCC2)CCO1
inactive: [1] | [7] | [9]

COCc1c(C(C)C)nc(C(C)C)c(/C=C/[C@@H](O)C[C@@H](O)CC(=O)O)c1-c1ccc(F)cc1
inactive: [15] | [17] | [18] | [8] | [9]
active: [10] 0.0173 µM | [11] 0.00141 µM | [12] 0.0173 µM | [13] 0.0224 µM | [14] 0.0139 µM | [16] 0.0107 µM | [19] 0.0067 µM | [20] 0.0187 µM

CCO[Si](C)(OCC)OCC
inactive: [1] | [5] | [8] | [9]

C=C1C2CCC(C2)C1(C)C (stereo not given)
inactive: [1] | [6] | [7] | [9]

COc1ccc2nc(N)sc2c1
inactive: [10] | [11] | [13] | [14] | [15] | [16] | [17] | [18] | [20] | [8]
active: [12] 7.33 µM | [19] 22.4 µM

CCCCCCCCCCOS(=O)(=O)O
inactive: [1] | [4] | [6] | [7] | [8] | [9]

OC1CCCCCCCCCCC1
inactive: [1] | [5] | [6] | [7] | [8] | [9]

C=CC(=O)NC(C)(C)CS(=O)(=O)O
inactive: [1] | [6] | [7] | [8] | [9]

c1c[nH]cn1
inactive: [1] | [6] | [7] | [8]

C=COCCCC
not listed: [1] | [2] | [3] | [4] | [5] | [6] | [7] | [9]
inactive: all other assays above

Cc1ccc(N/N=c2\c(=O)cc/c(=N/Nc3ccc(S(=O)(=O)O)cc3)c2=O)c(C)c1
inactive: [1] | [6] | [7] | [9]

CCCCCCCC(C)=O
inactive: [8]

CCCCC/C=C\C/C=C\CCCCCCCC(=O)OC
inactive: [1] | [6] | [7] | [9]
active: [4] 12 µM | [5] 50 µM | [9] 66.2 µM

CC1=CC[C@H]2C[C@@H]1C2(C)C
active: [1] 93.6 µM
inactive: [5] | [6] | [7] | [9]

CCCCCCC1(C)CCC(=O)O1 (stereo not given)
inactive: [1] | [6] | [7] | [8]

CCCCNc1ccc(NCCCC)c2c1C(=O)c1ccccc1C2=O
inactive: [10] | [11] | [13] | [14] | [15] | [16] | [17] | [18] | [20] | [8]
active: [12] 0.164 µM | [19] 0.208 µM

CCCCCCCC[N+](C)(CCCCCCCC)CCCCCCCC
active: [1] 12.4 µM | [8] 9.48 µM
inactive: [6] | [7]

Cc1ccc2c(c1)C(=O)c1ccccc1C2=O
inactive: [8]

Cc1cc(C)c(C(=O)O)c(C)c1
inactive: [5] | [6] | [7]
active: [1] 94.2 µM

S=C(NC1CCCCC1)NC1CCCCC1
inactive: [10] | [11] | [12] | [14] | [15] | [16] | [17] | [18] | [19] | [8]

Reference: PubChem BioAssay (EPA / NIEHS)
